Out of some 400,000 compounds screened, about 2,200 (0.55%) were called active. Another 1% or so got no clear call; they are omitted. Shown is part of a subset that was picked to be rich in actives. Where a call stands in place of a potency, no number is given. Unmarked numbers belong to inactive results. Calls follow the shape of the dose curve; as a rule, active = well fitted inhibition curve with a large enough effect; inconclusive = small, poorly fitted or top-dose-only effect, or another doubt; inactive = no such curve, though single readings can be large or run the other way.
These compounds were tested against DNA polymerase kappa (Homo sapiens) (UniProt Q9UBT6) (assay: qHTS for Inhibitors of Polymerase Kappa). Conditions: purified Pol kappa, fluorescent DNA synthesis assay, 10 min; series mostly up to 107 µM.
Sequence of DNA polymerase kappa (Homo sapiens) (Q9UBT6 whole entry, looked up): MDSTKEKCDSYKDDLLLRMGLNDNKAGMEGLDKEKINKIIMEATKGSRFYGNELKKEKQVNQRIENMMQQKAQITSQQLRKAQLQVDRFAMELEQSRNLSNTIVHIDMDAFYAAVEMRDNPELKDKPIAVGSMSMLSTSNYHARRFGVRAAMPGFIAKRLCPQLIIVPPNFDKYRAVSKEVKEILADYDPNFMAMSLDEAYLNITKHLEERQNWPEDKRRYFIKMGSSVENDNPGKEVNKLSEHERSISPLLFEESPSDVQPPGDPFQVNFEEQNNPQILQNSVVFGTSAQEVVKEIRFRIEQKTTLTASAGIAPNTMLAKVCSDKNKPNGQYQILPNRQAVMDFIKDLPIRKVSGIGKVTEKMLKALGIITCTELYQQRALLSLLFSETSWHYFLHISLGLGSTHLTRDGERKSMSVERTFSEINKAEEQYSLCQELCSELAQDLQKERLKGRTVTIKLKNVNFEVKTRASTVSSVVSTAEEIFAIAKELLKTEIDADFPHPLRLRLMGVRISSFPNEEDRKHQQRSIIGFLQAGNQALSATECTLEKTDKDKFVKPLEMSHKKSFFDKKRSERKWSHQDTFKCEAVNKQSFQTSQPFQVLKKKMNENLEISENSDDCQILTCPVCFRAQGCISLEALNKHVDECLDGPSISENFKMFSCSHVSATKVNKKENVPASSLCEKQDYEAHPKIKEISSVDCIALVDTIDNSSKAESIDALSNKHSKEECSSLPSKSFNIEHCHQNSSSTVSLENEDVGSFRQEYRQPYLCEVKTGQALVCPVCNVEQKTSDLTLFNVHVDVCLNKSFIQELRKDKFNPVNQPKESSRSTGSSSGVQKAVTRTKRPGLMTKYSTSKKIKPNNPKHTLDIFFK
Method in brief: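 10 nM Pol kappa was preincubated with compounds for 15 min at room temperature. Reaction started with 50 nM (final) substrate. Fluorescence read kinetically at 0 and 10 min.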
In the case of `Cc1nc(SCC(=O)N2CCN(c3ccccc3)CC2)[nH]c(=O)c1C`, the Potency is reported as “inactive”.
For `Cc1ccccc1NC(=O)CN1C(=O)N/C(=C\c2cccn2-c2cccc(C(=O)O)c2)C1=O`, the Potency was 14.1 µM (active).
`O=C(Nc1cccc(C(F)(F)F)c1)c1cc(Br)cc(Br)c1O` gave an activity, negative = inhibition of -0.617% [at 19.4 µM].
`COCCNc1ccnc(-c2cccc(NS(C)(=O)=O)c2)n1` was tested, and the Potency was “inactive”.
With `CN(C)c1ccc(/C=c2\[nH]c(=O)/c(=C/c3ccc(N(C)C)cc3)[nH]c2=O)cc1` the Potency was “inactive”.
For `CC(C)(C)OC(=O)N(Cc1ccco1)S(=O)(=O)c1ccccc1Br`, the Potency was “inactive”.
For `COc1cc2nc(C#Cc3nc4cc(OC)c(OC)cc4[nH]3)[nH]c2cc1OC`, the Potency was “inactive”.
For `Cc1cccc(NC(=O)COC(=O)c2ccccc2OCc2cccc(Br)c2)c1`, the Potency was “inactive”.
For `CCOC(=O)c1ccc(-c2ccc(/C=C(\C#N)C(=O)Nc3ccc(OCC)cc3)o2)cc1`, the Potency was “inactive”.
`Oc1ccc2c(c1)OCC1c3cc4c(cc3OC21)OCO4` (stereo unspecified) was tested, and the Potency was “inactive”.
`CN(C)c1ccc(/C=C2\C=Cc3ccccc32)cc1Br` was tested, and the Potency was “inactive”.
`FC(F)(F)c1ccccc1-c1nc(-n2ccnc2)c2ccccc2n1` was tested, and the Potency was “inactive”.
With `N#Cc1ccccc1-c1ccc2ncnc(NCc3cccnc3)c2c1` the Potency was “inactive”.
In the case of `NC(=O)c1sc(-c2ccsc2)cc1N`, the activity, negative = inhibition is reported as 7.11% [at 19.4 µM].
For `CC(=O)CC(c1ccccc1)C1C(=O)Oc2ccccc2C1=O` (stereo unspecified), the Potency was “inactive”.
For `Cc1cc(C)c2nc(-c3ccco3)cc(C(=O)O)c2c1`, the Potency was 22.4 µM (active).
In the case of `Nc1ncnc2nnsc12`, the Potency is reported as “inactive”.
In the case of `C1=C(N2CCOCC2)/C(=C/c2nc3ccccc3[nH]2)CC1`, the Potency is reported as 79.4 µM (active).
`CN(C(=O)COC(=O)c1cc(-c2ccco2)nc2ccccc12)C1CCS(=O)(=O)C1` (stereo unspecified) was tested, and the Potency was 20 µM (active).
For `CCOC(=O)C1C/C(=C\C(C)=O)c2cccc(C(F)(F)F)c2O1` (stereo unspecified), the Potency was “inactive”.
For `COc1cc(/C=C2\C(=N)N3N=C(CC(=O)N4CCOCC4)SC3=NC2=O)cc(OC)c1OC`, the Potency was 31.6 µM (active).
In the case of `C=C1C(=O)C23C(O)C1CCC2[C@]12COC3(O)C(O)C1C(C)(C)CC[C@H]2O` (stereo partly specified), the Potency is reported as “inactive”.
With `Cc1ccc(/C([O-])=C(/C(=S)NCc2ccco2)[n+]2ccccc2)cc1[N+](=O)[O-]` the Potency was 25.1 µM (active).
`Cc1ccc(CNC(=O)CSC2=Nc3ccccc3C3=NC(C)C(=O)N23)cc1` (stereo unspecified) was tested, and the Potency was “inactive”.
`Cc1nc2cnc(N3CCNCC3)nc2n(Cc2ccc(F)cc2)c1=O` was tested, and the Potency was “inactive”.
`C[C@@H]1O[C@@H](OC[C@H]2O[C@@H](Oc3cc(O)c4c(c3)O[C@H](c3ccc(O)c(O)c3)CC4=O)[C@H](O)[C@@H](O)[C@@H]2O)[C@H](O)[C@H](O)[C@H]1O` was tested, and the Potency was “inactive”.

Source: PubChem BioAssay AID588579 (National Center for Advancing Translational Sciences (NCATS), 2011)
Potency is read from the fitted curve at half-maximal effect.
